# Reference: PubChem BioAssay
# The source made the active and inactive calls.
# Key:
# [1] = small molecules captured by biotinylated probe aFSTL3 – biochemical, small-molecule microarray, fluorescence 635/667, stem cell growth factor project, primary screen (AID 1064); conditions: higher = more signal;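 note: measures binding of the biotinylated anti-FSTL3 antibody to printed compounds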
# [2] = binders from COS7 lysate, DM2A8 probe, primary screen, torsin A project, cell lysate, small-molecule microarray, fluorescence 635/667 (AID 1065); conditions: higher = more signal, COS7 lysate expressing mutant human TOR1A
# [3] = small molecules captured by biotinylated probe aFGF2 – biochemical, small-molecule microarray, fluorescence 635/667, stem cell growth factor project, primary screen (AID 1067); conditions: higher = more signal;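 note: measures binding of biotinylated aFGF2 protein to printed compounds on slides; z-score merges feature fluorescence and signal-to-noise across triplicate slides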
# [4] = small molecules captured by biotinylated probe aFGF10 – biochemical, small-molecule microarray, fluorescence 635/667, stem cell growth factor project, primary screen (AID 1071); conditions: higher = more signal;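 note: score merges 667 nm spot intensity and signal to noise from triplicate slides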
# [5] = target: Neurogenic locus notch homolog protein 2 (Homo sapiens) (UniProt Q04721); experiment: small molecules binding Notch2 protein – biochemical, small-molecule microarray, 635 nm fluorescence, stem cell growth factors, primary screen (AID 1073); conditions: higher = more signal
# [6] = target: Pro-neuregulin-1, membrane-bound isoform (Homo sapiens) (UniProt Q02297); experiment: small molecules binding neuregulin-1 protein – biochemical, small-molecule microarray, fluorescence 635/667, psychiatric disease protein project, primary screen (AID 1075); conditions: NRG1 binding, 635 nm fluorescence, higher = more signal;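 note: score combines 667 nm spot fluorescence with signal to noise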
# [7] = system: Neuregulin-1 EGF-like domain; experiment: small molecules binding NRG1 EGF domain – biochemical, small-molecule microarray, 635 nm fluorescence, primary screen (AID 1081); conditions: higher = more signal;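 note: binding of the protein to compounds printed on small-molecule microarray slides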
# [8] = FRG1 expression reporter modulators in myotubes – cell-based, C2C12 myotubes, firefly/Renilla luciferase, luminescence, FRG1 inhibition for FSHD, primary screen (AID 1084); conditions: FRG1 promoter luciferase, higher = more signal, called active from +8 up or from −8 down
# [9] = small molecules captured by biotinylated probe aFST – biochemical, small-molecule microarray, fluorescence 635/667, stem cell growth factor project, primary screen (AID 1086); conditions: higher = more signal;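 note: score merges 667 nm fluorescence with signal-to-noise of each printed compound spot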
# [10] = binders of probe aHhip on microarray, primary screen, stem cell growth factor project, biochemical, small-molecule microarray, fluorescence 635/667 (AID 1087); conditions: higher = more signal;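 note: score merges spot fluorescence at 667nm with spot signal to noise ratio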
# Sequence of Neurogenic locus notch homolog protein 2 (Homo sapiens) (Q04721 whole entry, looked up, canonical isoform): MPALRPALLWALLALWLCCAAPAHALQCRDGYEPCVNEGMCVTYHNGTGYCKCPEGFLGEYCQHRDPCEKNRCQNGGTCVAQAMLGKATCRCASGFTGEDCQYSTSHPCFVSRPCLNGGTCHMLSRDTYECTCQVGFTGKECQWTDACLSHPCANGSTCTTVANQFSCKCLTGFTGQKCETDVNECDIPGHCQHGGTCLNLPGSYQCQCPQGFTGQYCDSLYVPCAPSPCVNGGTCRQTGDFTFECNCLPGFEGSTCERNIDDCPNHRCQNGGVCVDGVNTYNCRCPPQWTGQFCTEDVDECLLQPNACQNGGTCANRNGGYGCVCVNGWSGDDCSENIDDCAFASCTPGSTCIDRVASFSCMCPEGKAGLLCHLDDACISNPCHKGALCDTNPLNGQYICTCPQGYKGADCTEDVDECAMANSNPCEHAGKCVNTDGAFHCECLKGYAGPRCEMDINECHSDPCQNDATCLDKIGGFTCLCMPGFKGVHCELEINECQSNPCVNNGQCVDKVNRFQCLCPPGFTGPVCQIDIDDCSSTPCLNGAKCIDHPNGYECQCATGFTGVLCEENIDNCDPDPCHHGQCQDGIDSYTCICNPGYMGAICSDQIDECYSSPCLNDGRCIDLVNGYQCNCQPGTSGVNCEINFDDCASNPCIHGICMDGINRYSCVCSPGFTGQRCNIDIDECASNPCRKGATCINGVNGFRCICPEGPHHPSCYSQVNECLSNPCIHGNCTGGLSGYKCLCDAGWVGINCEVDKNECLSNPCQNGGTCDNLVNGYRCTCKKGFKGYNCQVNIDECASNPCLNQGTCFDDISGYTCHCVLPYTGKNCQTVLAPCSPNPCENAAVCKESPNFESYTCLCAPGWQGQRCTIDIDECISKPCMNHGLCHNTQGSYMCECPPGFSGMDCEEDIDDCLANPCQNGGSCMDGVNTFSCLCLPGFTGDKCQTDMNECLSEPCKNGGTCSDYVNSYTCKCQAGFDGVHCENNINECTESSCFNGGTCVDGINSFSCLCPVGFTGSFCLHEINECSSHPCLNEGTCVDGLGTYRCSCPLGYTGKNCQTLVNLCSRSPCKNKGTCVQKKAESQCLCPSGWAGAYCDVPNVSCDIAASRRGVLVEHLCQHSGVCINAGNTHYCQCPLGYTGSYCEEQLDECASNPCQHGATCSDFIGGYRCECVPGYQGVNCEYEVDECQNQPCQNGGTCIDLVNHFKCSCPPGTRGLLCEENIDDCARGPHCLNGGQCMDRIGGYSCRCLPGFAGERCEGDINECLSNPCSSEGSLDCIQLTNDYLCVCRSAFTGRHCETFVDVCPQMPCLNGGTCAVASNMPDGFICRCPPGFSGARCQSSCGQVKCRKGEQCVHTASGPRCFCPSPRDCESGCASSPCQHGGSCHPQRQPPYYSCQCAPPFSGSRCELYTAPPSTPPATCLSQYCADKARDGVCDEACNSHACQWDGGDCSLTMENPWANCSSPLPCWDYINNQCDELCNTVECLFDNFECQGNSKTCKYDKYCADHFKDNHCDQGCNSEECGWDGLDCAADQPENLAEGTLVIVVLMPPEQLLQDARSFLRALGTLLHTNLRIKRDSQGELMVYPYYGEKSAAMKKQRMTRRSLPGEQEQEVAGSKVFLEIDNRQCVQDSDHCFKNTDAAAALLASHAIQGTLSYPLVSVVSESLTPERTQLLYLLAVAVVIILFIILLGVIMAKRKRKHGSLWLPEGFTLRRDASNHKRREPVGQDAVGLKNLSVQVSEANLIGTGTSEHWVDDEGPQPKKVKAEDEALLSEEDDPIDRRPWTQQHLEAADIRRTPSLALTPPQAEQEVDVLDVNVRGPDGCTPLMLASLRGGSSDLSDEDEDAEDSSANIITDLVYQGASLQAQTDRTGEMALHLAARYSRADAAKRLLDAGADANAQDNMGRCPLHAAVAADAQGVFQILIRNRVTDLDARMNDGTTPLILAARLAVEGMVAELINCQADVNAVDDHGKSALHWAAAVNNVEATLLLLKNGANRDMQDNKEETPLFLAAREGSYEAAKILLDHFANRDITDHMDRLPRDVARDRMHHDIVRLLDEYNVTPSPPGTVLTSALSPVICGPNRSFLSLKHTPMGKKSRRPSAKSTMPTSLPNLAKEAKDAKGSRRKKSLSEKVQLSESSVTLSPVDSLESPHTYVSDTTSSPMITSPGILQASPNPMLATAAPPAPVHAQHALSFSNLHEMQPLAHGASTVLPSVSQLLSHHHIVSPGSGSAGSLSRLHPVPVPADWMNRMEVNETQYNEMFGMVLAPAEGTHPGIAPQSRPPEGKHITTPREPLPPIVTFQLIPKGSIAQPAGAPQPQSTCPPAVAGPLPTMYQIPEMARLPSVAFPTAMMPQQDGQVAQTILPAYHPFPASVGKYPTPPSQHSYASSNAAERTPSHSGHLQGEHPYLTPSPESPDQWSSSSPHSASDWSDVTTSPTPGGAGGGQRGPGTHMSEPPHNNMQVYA
# Sequence of Pro-neuregulin-1, membrane-bound isoform (Homo sapiens) (Q02297 whole entry, looked up, the tested form may be a part, canonical isoform): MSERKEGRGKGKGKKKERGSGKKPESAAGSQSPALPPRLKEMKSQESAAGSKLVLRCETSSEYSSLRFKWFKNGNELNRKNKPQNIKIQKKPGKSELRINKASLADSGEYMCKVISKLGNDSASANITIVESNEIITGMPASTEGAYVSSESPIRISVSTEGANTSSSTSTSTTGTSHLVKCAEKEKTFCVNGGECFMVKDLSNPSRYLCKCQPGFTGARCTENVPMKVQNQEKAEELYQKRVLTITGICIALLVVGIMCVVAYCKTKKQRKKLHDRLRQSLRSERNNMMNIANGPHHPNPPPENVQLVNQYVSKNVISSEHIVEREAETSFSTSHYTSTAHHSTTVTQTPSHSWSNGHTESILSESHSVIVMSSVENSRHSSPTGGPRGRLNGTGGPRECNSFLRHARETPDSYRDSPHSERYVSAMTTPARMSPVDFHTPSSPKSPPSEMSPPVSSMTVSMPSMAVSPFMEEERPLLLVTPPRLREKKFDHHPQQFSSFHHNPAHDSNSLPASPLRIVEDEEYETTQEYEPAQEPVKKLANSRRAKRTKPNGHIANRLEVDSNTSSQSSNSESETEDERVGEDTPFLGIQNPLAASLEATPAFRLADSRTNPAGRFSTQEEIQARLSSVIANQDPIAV
SMILES,composite z-score [1],composite z-score [2],composite z-score [3],composite z-score [4],composite z-score [5],composite z-score [6],composite z-score [7],z-score [8],composite z-score [9],composite z-score [10]
COc1ccc(C(=O)Nc2ccc(CN3C(=O)[C@]4(O[C@H](CCO)[C@@H]([Si](C)(C)c5ccc(OC)cc5)[C@@H]4C)c4ccccc43)cc2)cc1,-0.329,0.0876,-0.087,0.245,0.561,0.77,0.836,-4.05 (inactive),0.305,0.432
COCCOC(=O)N1C(=O)[C@@]2(c3ccccc31)[C@H](c1ccccc1OCCO)N1[C@H](c3ccccc3)[C@H](c3ccccc3)OC(=O)[C@H]1[C@@H]2C(=O)N1CCN(c2ncccn2)CC1,0.0686,1.07,-0.0629,0.0228,0.598,1.38,1.18,-2.05 (inactive),0.152,-0.0672
COCCOC(=O)N1C(=O)[C@@]2(c3cc(C#CCC(C(=O)OC)C(=O)OC)ccc31)[C@H](c1ccccc1OCCO)N1[C@H](c3ccccc3)[C@H](c3ccccc3)OC(=O)[C@H]1[C@@H]2C(=O)N1CCN(c2ncccn2)CC1,-0.266,0.273,0.137,0.432,0.986,1.32,1.2,-0.796 (inactive),0.74,0.03
O=C1C2C=CC(C(O)CCc3ccccc3)N(Nc3ccccc3F)C2C(=O)N1c1ccccc1 (stereo not given),-0.114,0.203,0.179,0.763,1.68,0.572,1.15,0.957 (inactive),1.16,-0.191
C=CC[C@@]1(C(=O)NCCN2CCOCC2)N=C(c2ccc(OCCCO)cc2)O[C@@H]1c1ccccc1N=[N+]=[N-],1.4,-0.355,-0.119,0.686,0.322,1.37,1.03,2.98 (inactive),0.803,-0.0645
O=C(c1ccccc1)N1C(=O)[C@@]2(Cc3ccccc31)N=C(c1ccc(OCCCO)cc1)O[C@H]2c1ccccc1,0.77,0.686,0.15,0.663,1.17,1.57,1.39,-2.91 (inactive),1.01,0.364
COc1cc2c(cc1OC)CN(C(=O)[C@H]1[C@@H]3C(=O)O[C@@H](c4ccccc4)[C@@H](c4ccccc4)N3[C@@H](c3ccc(O)cc3)[C@]13C(=O)Nc1ccccc13)CC2,0.418,0.814,-0.0282,0.681,-0.0554,1.41,1.38,-1.09 (inactive),-0.0422,0.0129
COC(=O)[C@H](Cc1ccccc1)N1CC2=C[C@@H](C3CC3)n3c(=O)n(C)c(=O)n3[C@H]2[C@@H]1[C@@H](O)Cc1ccccc1,-0.575,1.5,0.0066,0.369,0.319,0.323,0.997,0.892 (inactive),0.559,-0.296
C=CCOC(=O)[C@@H]1[C@H]2C(=O)O[C@H](c3ccccc3)[C@H](c3ccccc3)N2[C@H](c2ccc(OCCOC(=O)[C@@H]3C[C@@H]4C(=O)NCC(=O)N4[C@@H]3c3ccc(O)cc3)cc2)[C@@]12C(=O)Nc1ccc(I)cc12,-0.415,0.778,0.0428,0.371,0.364,1.04,1.26,1.12 (inactive),0.0347,-0.0391
O=C1c2ccccc2[C@](Cc2ccccc2I)(C(=O)NCCN2CCOCC2)[C@H](c2ccc(CO)cc2)N1C1CCCCC1,0.446,0.473,-0.0181,0.352,1.39,0.738,1.22,-4.42 (inactive),1.19,0.259
CN1C(=O)C2C=CC(C(O)c3ccco3)N(Nc3ccccc3)C2C1=O (stereo not given),0.034,0.438,0.0772,0.321,1.06,1.51,1.28,0.0122 (inactive),-0.104,-0.0581
CC(C)C[C@@H]1NC(=O)[C@@H]2C[C@H](C(=O)O)[C@H](c3cccc(OCCO)c3)N2C1=O,0.73,0.363,-0.0403,-0.276,-0.475,0.402,0.643,1.29 (inactive),-0.235,-0.264
C=C[C@H](OC)[C@@H](OC(=O)Nc1ccc(OC)cc1)c1ccc(O)c(F)c1,0.348,0.242,-0.175,-0.827,-1.31,1.11,0.804,2.95 (inactive),-0.922,-0.0994
COc1cc(Br)cc(C(O)C2C=CC3C(=O)N(C)C(=O)C3N2N2CCCCC2)c1OC (stereo not given),0.0974,-1.02,-0.053,-0.207,0.224,0.818,1.31,0.876 (inactive),0.347,0.0677
CC(C)N1C(=O)C[C@@](C(=O)NCC(F)(F)F)(c2ccc([N+](=O)[O-])cc2)[C@H]1c1ccc(CO)cc1,0.27,0.513,-0.147,-0.336,-0.545,0.769,0.541,-0.468 (inactive),-0.531,-0.0994
COc1cc(NN2C(C(O)c3ccco3)C=CC3C(=O)N(c4ccccc4)C(=O)C32)cc(OC)c1OC (stereo not given),-0.178,-0.218,-0.116,0.127,0.723,1.18,1.21,0.889 (inactive),0.162,-0.0215
CCOC(=O)C1=C[C@@H](C(C)(C)C)N(S(=O)(=O)c2ccc(C)cc2)[C@H]1c1ccc(F)cc1,-0.272,0.59,0.0434,0.619,1.59,-0.11,0.69,-0.705 (inactive),1.05,-0.0324

SMILES,composite z-score [1],composite z-score [2],composite z-score [3],composite z-score [4],composite z-score [5],composite z-score [6],composite z-score [7],z-score [8],composite z-score [9],composite z-score [10]
CC(C)NC(=O)[C@@H]1c2ccccc2C(=O)N(C2Cc3ccccc3C2)[C@H]1c1ccc(CO)cc1,0.351,0.329,-0.0234,0.0799,0.526,0.634,0.998,-0.943 (inactive),0.148,-0.131
COc1ccc(CCNC(=O)[C@@]2(C)c3ccccc3C(=O)N(C(C)C)[C@H]2c2ccc(CO)cc2)cc1,-0.182,0.39,0.0376,0.4,0.246,0.693,1.3,-0.262 (inactive),0.933,-0.394
C[N+](C)(C)CCCC[C@@H]1NC(=O)[C@H]2C[C@@H](C(=O)NCCCCCCNC(=O)CS)[C@@H](c3cccc(OCCO)c3)N2C1=O,0.227,0.0439,-0.172,-0.83,-1.34,-0.861,0.439,0.816 (inactive),-0.948,-0.261
O=C1[C@@]23C=C(Br)[C@H](C[C@@H]2CCOC3)[C@@]12CO2,-0.655,0.113,-0.103,0.283,0.306,-0.213,-0.1,-0.413 (inactive),-0.0444,0.0373
CCCCN1CC=CC23O[C@@H]4C=CCCOC(=O)C4[C@H]2C(=O)N(CCCCCCO)[C@@H]3C1=O (stereo not given in full),-0.206,-0.596,-0.246,-0.309,-1.1,1.2,1.41,0.357 (inactive),-0.422,-0.7
CCc1cccc(NC(=O)O[C@H]2[C@H](OC(=O)Nc3ccccc3-c3ccccc3)[C@@H](OC(=O)Nc3ccccc3-c3ccccc3)[C@@H](OC)O[C@@H]2CO)c1,-0.283,0.79,0.14,0.806,1.6,1.88,1.27,1.38 (inactive),1.32,-0.104
O[C@@H](Cc1ccccc1)[C@H]1C2C=CCCC=C2CN1Cc1cccc(Cl)c1 (stereo not given in full),-0.328,-0.0571,-0.0075,0.617,0.944,0.898,1.19,-1.45 (inactive),0.61,-0.214
C[N+](C)(C)CCCCNC(=O)[C@@H]1C[C@@H]2C(=O)N[C@@H](Cc3ccccc3)C(=O)N2[C@@H]1c1cccc(OCCO)c1,0.241,-0.108,-0.147,0.394,-0.39,1.01,1.14,1.51 (inactive),-0.253,-0.195
Cc1ccc(S[C@]2(C(=O)NCCCN(C)C)CC(=O)N(Cc3cc(C(F)(F)F)cc(C(F)(F)F)c3)[C@@H]2c2ccc(CO)cc2I)cc1,0.746,0.0752,-0.0894,-0.21,-1.21,2.07,0.634,0.452 (inactive),-0.191,-0.0994
C=C(CCCC)/C(=C/C[C@@H](OC(=O)c1ccncc1)c1ccc(OCCO)cc1)c1cc(C(=O)OC)ccc1OC,-0.356,0.807,-0.129,0.63,-0.0009,0.382,1.01,5.07 (inactive),-0.0132,-0.217
COC(=O)[C@@]1(Cc2ccc(OC)cc2)[C@H]2c3cc(C(=O)N(C)C)n(CCc4ccccn4)c3C[C@H]2CN1C(=O)c1ccccc1,1.63,-0.0525,0.638,0.402,1.61,0.428,1.05,0.845 (inactive),1.38,0.47
CCCC[C@@H]1C[C@H]1[C@@H](NC(=O)c1cccs1)c1ccc(-c2ccccc2)cc1,0.108,0.0945,0.189,0.486,0.146,-0.0051,0.411,-0.621 (inactive),0.151,0.2
CO[C@H]1O[C@H](CO)[C@@H](OC(=O)Nc2ccc(C(F)(F)F)cc2)[C@H](OC(=O)Nc2ccc3c(c2)OCO3)[C@@H]1OC(=O)Nc1ccc2c(c1)OCO2,-0.139,1.62,0.0666,1.22,1.51,1.76,1.29,3.93 (inactive),-0.0167,0.124
C=C(CCCC)C(=O)CC[C@@H](OC(=O)c1ccccc1-c1ccccc1C(=O)O)c1ccc(OCCO)cc1,-0.281,0.358,-0.128,0.826,-0.278,0.529,0.562,-0.109 (inactive),0.135,0.011
CC(C)N1C(=O)c2ccccc2[C@](C)(C(=O)NCCN2CCOCC2)[C@@H]1c1ccc(CO)cc1,0.755,0.779,-0.104,-1.08,-0.879,1.76,0.728,0.185 (inactive),-0.527,-0.306
COC(=O)C(CC#Cc1ccc2c(c1)[C@]1(C(=O)N2)[C@H](c2ccc(OCCO)cc2)N2[C@H](c3ccccc3)[C@H](c3ccccc3)OC(=O)[C@H]2[C@@H]1C(=O)N1CCc2cc(OC)c(OC)cc2C1)C(=O)OC,0.931,0.802,0.119,1.05,1.42,1.07,1.25,2.24 (inactive),1.6,0.876
